From PubChem BioAssay (NCI)
Compounds without any hit were thinned out: in the full panel of roughly 83,000, 20% have a hit.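 Testing used 96-well plates and a 48-hour single-concentration exposure. Example: -40 means 40% of the starting cells died.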 Activity calls are given as the source filed them. How the source made its calls: active means growth percent below 10; inactive means the rest.

What follows are molecules tested on SK-OV-3 ovarian (assay: NCI-60 one-dose screen, 48 h (100 = growth as untreated, 0 = no growth, -100 = all killed)). Conditions: 10 µM.

Question: Which growth does the source give for N#Cc1ccc(-c2nn(-c3ccc(C(=O)O)cc3)cc2CNc2ccc(Oc3ccccc3)cc2)cc1 here?
Answer: 111% (inactive)

Question: With COc1cc2c(cc1OC)CN(CCCCOc1cc(O)c3c(=O)cc(-c4ccccc4)oc3c1)CC2 as the molecule, how does the growth read?
Answer: 74.5% (inactive)

Question: Which growth does the source give for Cc1cc(=O)oc2cc(OCCCCOc3ccc(/C=C/C(=O)Nc4ccc(F)c(Cl)c4)cc3)ccc12 here?
Answer: 122% (inactive)

Question: With COc1ccc(CN2[C@@H](C(=O)NCc3ccc(C(=O)NO)cc3)Cc3c([nH]c4ccccc34)[C@@H]2C2CC2)cc1 as the molecule, how does the growth read?
Answer: -24.8% (active)

Question: With COC(=O)c1c(C(=O)OC)c2n(c1C)[C@@H]([C@@H](C)[C@H]1CC[C@H]3[C@@H]4CCC5=CC(=O)CC[C@]5(C)[C@H]4CC[C@]13C)SC2 as the molecule, how does the growth read?
Answer: 48.7% (inactive)

Question: With O=C1CCC(N2Cc3cc(CC(=O)Nc4ccc(N5CCCCC5)cc4)ccc3C2=O)C(=O)N1 (configuration not stated) as the molecule, how does the growth read?
Answer: 61% (inactive)

Question: For Cn1cc(-c2cc(N)n3nc(-c4c[nH]c5ccc(Br)cc45)cc3n2)c2cc(Br)cnc21, which growth is on record?
Answer: -55.9% (active)

Question: COc1ccc(C(=O)CSc2nnc(-c3c[nH]c4ccccc34)n2-c2ccccc2)cc1 was tested. Which growth did it give?
Answer: 66.3% (inactive)

Question: How did the growth turn out when CC(C)C1=C[C@@]23CC[C@@H]4[C@](C)(CCC[C@]4(C)C(=O)NCc4ccccc4)[C@H]2C[C@@H]1[C@H]1C(=O)CCC(=O)[C@H]13 was run?
Answer: 105% (inactive)

Question: Which growth does the source give for Nc1nc(Nc2ccccc2)nn1Cc1c(Cl)cccc1Cl here?
Answer: 51.3% (inactive)

Question: With Cc1ccc2nc(COc3ccc(C(=O)NNC(=S)NCCc4ccccc4)cc3)[nH]c2c1 as the molecule, how does the growth read?
Answer: 83.4% (inactive)

Question: With COc1cc2c3c(n(CCCn4ccnc4)c(=O)c2cc1OC)-c1nc2c(cc1C3=O)OCO2 as the molecule, how does the growth read?
Answer: 18.3% (inactive)
